An excerpt weighted towards active compounds, which were near 1.7% of everything screened.
DUSP3 inh: blocks human VHR1 dual specificity phosphatase | P51452 | recombinant VHR phosphatase, pNPP absorbance | inhibition, % at 13.3 µM | actives 0.52% (n = 290,000); in the data active = inhibition above about 50%
Target sequence (P51452 whole entry, looked up): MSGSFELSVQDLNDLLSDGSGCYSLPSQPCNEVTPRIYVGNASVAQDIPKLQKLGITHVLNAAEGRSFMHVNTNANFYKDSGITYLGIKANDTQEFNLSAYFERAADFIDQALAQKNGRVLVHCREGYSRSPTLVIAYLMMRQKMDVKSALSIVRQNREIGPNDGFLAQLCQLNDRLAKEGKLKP
Vc quorum ag: quorum light induction in luxS cqsA deficient V. cholerae | actives 0.16% (n = 350,000) | V. cholerae BH1578 lux reporter, luminescence, 6 h | activation, % at 18.7 µM; in the data active = activation mostly above about 9.7%, no sharp cut-off
MazF activator: MazEF (E. coli) toxin RNase activation; activation, % at 20 µM; actives 0.32% (n = 350,000); FAM/BHQ RNA-DNA oligo cleavage fluorescence, 5 h; P0AE70; in the data active = activation above about 50%
Target sequence (P0AE70 whole entry, looked up): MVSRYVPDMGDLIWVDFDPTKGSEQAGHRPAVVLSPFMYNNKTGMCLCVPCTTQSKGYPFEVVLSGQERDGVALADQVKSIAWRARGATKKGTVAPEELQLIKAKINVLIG
SARS 3CLpro inh: SARS-CoV 3CLpro protease inhibition; recombinant SARS-CoV 3CLpro, quenched FRET peptide cleavage; inhibition, % at 6 µM; P0C6X7; actives 0.14% (n = 290,000); in the data active = inhibition above about 12%
BJeLR viability: kills HRASV12-expressing BJeLR cells; inhibition, % (concentration not given with the values); actives 0.17% (n = 300,000); BJeLR (HRASV12) viability, CellTiter-Glo ATP luminescence, 48 h; in the data active = inhibition above about 50%
PfHsp40 rescue: restores yeast growth despite PfHsp40 toxicity. growth rescue, % at 12.5 µM. AID 504582. actives 0.68% (n = 340,000). S. cerevisiae expressing PfHsp40, growth rescue, ATP luminescence; in the data active = growth rescue above about 28%, passing the limit was not always enough;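 also: yeast W303a lacking pdr1 and pdr3 grown in galactose medium; growth measured after three days at 30 °C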
Starred values were filed as active, the others as inactive; i = inactive; . = no result given; ! = not active in a repeat.

SMILES	DUSP3 inh	Vc quorum ag	MazF activator	SARS 3CLpro inh	BJeLR viability	PfHsp40 rescue
O=C1/C(=C/c2ccncc2)CCC/C1=C\c1ccncc1	25	0	11	3	68*	-1
Cc1nn(Cc2c(F)cccc2Cl)c(C)c1NC(=O)C1CC1	51*	i	0	2	2	-1
CC(Sc1nnnn1C)C(=O)NC1CCCC1 (configuration not stated)	.	-1	16	.	.	-2
O=C(O)CC/C(=N\Nc1ccc([N+](=O)[O-])cc1)c1ccccc1	-2	i	-13	4	5	1
COc1ncnc2c1ncn2CCCNCC(C)c1ccccc1 (configuration not stated)	.	0	0	.	.	.
S=C(Nc1ccc2nsnc2c1)NC1CCCCC1	8	0	4	-4	4	0
COC(=O)c1cnc(NNC(=O)c2ccc([N+](=O)[O-])cc2)nc1C(F)(F)F	0	0	10	-1	-1	63*
CC(C)CCN1C(N(C)C)=NC[C@@H]1C	.	26*	3	.	.	-1
CCN(CC)C(=O)c1cccc(-c2csc(C(NC(C)=O)c3ccc(F)c(F)c3)n2)c1 (configuration not stated)	.	i	.	.	.	.
CCCS(=O)(=O)NC(=O)C1(C)CCN1C(=O)Cc1ccc(Cl)cc1Cl (configuration not stated)	.	0	.	.	.	.
CC(C)C[C@H]1CN=C(Nc2ccccc2)N1CCCC1CCCCC1	17	i	21	-3	8	0
COc1cc(/C=N/n2c(=S)[nH]nc(C)c2=O)cc([N+](=O)[O-])c1O	30	-1	2	1	2	-2
Cc1c(C(=O)Oc2cccc3ccccc23)cnn1-c1ccccc1	7	i	1	3	3	34*
CCN1C(=O)/C(=C2\C=Cc3cc(C)ccc3N2CC)OC1=S	36	-1	114*	3	3	1
COc1ccccc1NC(=O)N(C)C[C@H]1Oc2ncc(Br)cc2C(=O)N([C@H](C)CO)C[C@H]1C	.	i	6	.	.	.
O=C(CCN1C(=O)/C(=C/c2ccccc2)SC1=S)Nc1cccnc1	20	0	15	3	-7	0
Cn1c(=O)oc2cc(S(=O)(=O)NCc3ccccc3)ccc21	51*	-1	-1	5	1	0
CCn1c(SCC(=O)NCc2ccccc2)nc2nc3c(cc2c1=O)CCCC3	53*	i	5	-3	20	-2
C=CCc1cccc(/C=N/NC(=O)c2ccccc2OC)c1O	8	2	-6	4	-16	50*
COc1cc2c(c(OC)c1OC)-c1ccc(O)c(=O)cc1[C@@H](N)CC2	.	0	3	.	.	352*
CC1(C)C(C(=O)N2CCN(C(=O)c3ccccc3)CC2)C1(C)C	58*	i	4	-4	-9	-1
CCNC(=O)C1(C)CCN(C(=O)c2ccccc2OC)C1 (configuration not stated)	.	1	.	.	.	.
CCOC(=O)N1CCN(S(=O)(=O)N2CCCC(C(=O)NCc3cc(Br)ccc3OC)C2)CC1 (configuration not stated)	.	-1	1	.	.	.
CCN(CC(=O)NCc1cccs1)C(=O)c1cc(Br)ccc1O	.	i	6	.	.	-1
Cn1cncc1C#Cc1ccc2cc(CCCO)oc(=O)c2c1	.	i	7	.	.	-2
SMILES	DUSP3 inh	Vc quorum ag	MazF activator	SARS 3CLpro inh	BJeLR viability	PfHsp40 rescue
Cc1c(C(=O)NCCN2CCOCC2)oc2ccc(Br)cc12	.	i	1	.	3	0
O=C(Cc1ccc(-c2ccccc2)cc1)NCc1ccccc1	-7	0	0	5	64*	0
COc1ccc(OC)c(/C=C/c2nc3ccccc3[nH]c2=O)c1	31	1	240*	-2	7	1
O=c1[nH]c(=O)n(C2CC(O)C(CO)O2)cc1I (configuration not stated)	.	i	1	.	.	-1
COc1cccc(NC(=O)COC(=O)Cc2ccccc2[N+](=O)[O-])c1	39	i	-1	4	-1	-1
Cc1ccc(NC(=O)N2CCCC(C(=O)O)C2)cc1 (configuration not stated)	17	0	4	2	-11	0
N#Cc1c(-c2ccccc2)cc(-c2ccc(O)cc2)nc1N	-15	i	6	6	5	10
Cc1sc2ncnc(N/N=C/c3ccc(O)cc3)c2c1C	-3	0	4	3	-2	1
C=CCn1c(C)cc(C(=O)CN2NS(=O)(=O)c3ccccc3C2=O)c1C	38	i	57*	4	15	-1
CC(Sc1n[nH]c(N)n1)C(=O)NC1CCCCC1C (configuration not stated)	19	i	-3	-6	3	-1
CCc1ccc(/C=C2/SC(=S)N(CCC(=O)Nc3cccnc3)C2=O)cc1	8	i	-82	-1	102*	-2
Nc1ccc(C(=O)OCC(=O)N2CCOCC2)cc1[N+](=O)[O-]	-5	3	4	-2	0	47*
CC(C)(C)c1cc(C(c2cccnc2)N2CCN(CCO)CC2)cc(C(C)(C)C)c1O (configuration not stated)	29	i	2	1	18	30*
CC1CCN(CCCNC(=O)c2nn(C)c3c2CS(=O)(=O)c2ccccc2-3)CC1	21	-1	5	1	4	0
CNS(=O)(=O)c1cccc(C(=O)OCC(=O)N2CC(C)OC(C)C2)c1 (configuration not stated)	-3	0	4	-9	17	1
O=C(NCc1ccc2c(c1)OCO2)Nc1cccc(Cl)c1	59*	0	18	6	-3	0
CCCCC/C=C/C1=CC(=O)C[C@H](c2ccc(OC)cc2)C1	.	i	-6	.	.	44*
O=C1Nc2cc(C(=O)NCC3CCCO3)ccc2S/C1=C/c1ccccc1F (configuration not stated)	54*	0	13	6	-2	-1
O=C(Nc1ccc(C2=NCCN2)cc1)c1ccc(C(=O)Nc2ccc(C3=NCCN3)cc2)c([N+](=O)[O-])c1	-7	i	-10	-13	4	125*
Cc1cc(C)nc(SCc2cc(=O)c(OC(=O)c3cccc([N+](=O)[O-])c3)co2)n1	18	-1	5	-2	-4	-1
C[C@H]1CCC/C=C/[C@@H]2C[C@H](O)C[C@H]2[C@H](O)/C=C/C(=O)O1	.	0	1	.	.	47*!
C/C(=N\NC(=O)c1cc2ccccc2cc1O)c1ccc(C)o1	10	0	5	7	9	0
O=C1c2ccc3c4c(ccc(c24)C(=O)N1NC(=O)C(F)(F)F)CC3	12	i	-6	-2	6	0
